Measurements reported in PubChem BioAssay AID504684 (Southern Research Specialized Biocontainment Screening …, 2011).
Entries with a potency or affinity are not part of this list. Activity calls are given as the source filed them. How the calls were made is not given here.

Assay: Vero cell cytotoxicity, cytotoxicity control for M. tuberculosis inhibitor project, purified and synthesized samples, set 3 (AID 504684)
Conditions: series mostly up to 100 µM

SMILES | outcome
Cc1cc(=O)[nH]c(SCC(=O)Nc2ccccc2)n1 | inactive
CC[N+](C)(CC)CCCCOc1ccc2c(c1)C(=O)c1cc(OCCCC[N+](C)(CC)CC)ccc1-2 | inactive
COC(=O)C1CC(=O)N(c2ccc(OCc3ccccc3Cl)cc2)C1 (stereo not drawn) | inactive
Cc1cc(=O)[nH]c(=S)[nH]1 | inactive
CCOC1OC(=O)C(Cl)=C1Nc1ccccc1C (stereo not drawn) | inactive
O=C(CSc1ncccn1)NC1CCCCC1 | inactive
COC(=O)C(C)Oc1ccc(-c2nccc(-c3ccccn3)n2)cc1 (stereo not drawn) | inactive
Cc1nc(SCC(N)=O)[nH]c(=O)c1C | inactive
O=C(CSc1nc2ccccc2c(=O)[nH]1)NC1CCCCC1 | inactive
CCOC(=O)COc1ccc(/C=C2\NC(=S)N(CC)C2=O)cc1 | inactive
O=C(CSc1ccccn1)NC1CCCCC1 | inactive
CCOC(=O)CSc1nc(C)c(C)c(=O)[nH]1 | inactive
CCSc1nc(C)c(C)c(=O)[nH]1 | inactive
COc1cc(NC(=O)C/C(C)=N/NC(=O)c2ccccn2)c(OC)cc1Cl | inactive
O=C(CSc1nccc(=O)[nH]1)Nc1ccc(N2CCOCC2)cc1 | inactive
Cc1c[nH]c(=S)[nH]c1=O | inactive
Cc1nc(SCC(=O)NC2CCCCC2)[nH]c(=O)c1C | inactive
COC(=O)C(C)Oc1ccc(Cc2ncc(C(F)(F)F)cc2Cl)cc1 (stereo not drawn) | inactive
CCOC(=O)COn1c2c(c3c4no[n+]([O-])c4ccc31)CCCC2 | inactive
O=C(CSc1nc(O)cc(=O)[nH]1)Nc1ccccc1 | inactive
CC(=NCc1ccc2c(c1)OCO2)C1=C(O)c2ccccc2C1=O | inactive
Cc1[nH]c(=S)[nH]c(=O)c1C | inactive
Cc1ccc(NC(=O)COC(=O)CCc2c[nH]c3ccccc23)cc1[N+](=O)[O-] | inactive
